This is part of a sample that, as a whole, favours compounds with a hit. Of some 83,000 tested, about 20% had one in any assay.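 Each cell line was grown in a 96-well plate and treated with one concentration of compound for 48 hours. Values below 10 were considered active.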 Values without a mark were called inactive. Active and inactive are the calls of the source.

The subject of the assay is MDA-MB-468 breast. The assay can be described thus: NCI-60 one-dose screen, 48 h (100 = growth as untreated, 0 = no growth, -100 = all killed). Particulars: 10 µM unless noted.
With `CCN1CCN(Cc2ccc(NC(=O)c3nc4ccc5[nH]ncc5c4c4c3CCCC4)cc2C(F)(F)F)CC1`, the growth is -51.9% (active).
For the compound `O=C(Cc1csc2nc(-c3ccc(Cl)cc3)cn12)N/N=C/c1ccccc1O`, the growth is 56.7%.
For `Cc1nc(Nc2ccc(F)c(Cl)c2)sc1C(=O)O`, the growth is -1.67% (active).
Next, `NC(=O)SCC(=O)NNc1ccccc1`: 92.9%; `Cc1ccc(C(=Nc2ccccc2)N=P(c2ccccc2)(c2ccccc2)c2ccccc2)cc1`: -83% (active); `COc1cc(-c2cc(/C=C/C(=O)c3ccc4c(c3)OCO4)[nH]n2)cc(OC)c1OC`: -4.54% (active).
For the compound `CCn1cc(C(=O)N/N=C/c2ccccc2)c(=O)c2cc(F)c(N3CCNC(C)C3)c(F)c21` (centres undefined), the growth was 30.4%.
Next, `COc1cc(/C=C2\CCCC3=C2N=C2SC(C)=NN2C3c2cc(OC)c(OC)c(OC)c2)cc(OC)c1OC` (centres undefined): 19.8%; `O=C(Nc1cccc(-n2cc(-c3ccncc3)c(-c3cc(O)cc(Cl)c3)n2)c1)c1ccc(N2CCOCC2)c(C(F)(F)F)c1`: 26%.
Next, `CC1(C)OB(O)c2cc(-c3nc4ccc5[nH]ncc5c4c4c3CCCC4)ccc21`: 69.5%; `COC1=CC(=O)C[C@@H](C)[C@]12Oc1c(Cl)c(OC)cc(OC)c1C2=O`: 76.8%; `COc1nc(OC)nc(-c2cc(-c3cc(OC)c(OC)c(OC)c3)no2)n1`: 104%.
Consider `C(=C\c1cn(-c2ccccc2)nc1-c1ccccc1)/c1nnc(-c2c[nH]c3ccccc23)o1`, for which the growth was 87.1%.
With `C=CCn1c(C)nc2cc(Nc3nc(Nc4ccc5nc(C)n(CC=C)c5c4)c4ccccc4n3)ccc21`, the growth was -85% (active).

These data come from PubChem BioAssay (NCI).
